From PubChem
D1 antag = blocks dopamine activation of the human D1 receptor | actives 3.2% (n = 360,000) | HEK293 TREx D1 cells, calcium flux, dopamine EC80; hits give low values | activity change, negative = inhibition, % at 10 µM | AID 504652 | P21728; in the data active = activity change below about -30%
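Tetracycline-induced HEK293 T-REx cells with force-coupled D1 receptor were loaded with a no-wash calcium dye. Compound was added after a 10 s baseline and read kinetically for 180 s; EC80 dopamine was then added and calcium flux followed another 180 s.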
TRHR enhancer = TRH receptor (human) allosteric enhancement; TRHR cells, fluo-8 calcium fluorescence, EC20 TRH enhancement; enhancement, % at 2 µM; P34981; actives 0.66% (n = 360,000); in the data active = enhancement above about 30%
Target sequence (P34981 whole entry, looked up): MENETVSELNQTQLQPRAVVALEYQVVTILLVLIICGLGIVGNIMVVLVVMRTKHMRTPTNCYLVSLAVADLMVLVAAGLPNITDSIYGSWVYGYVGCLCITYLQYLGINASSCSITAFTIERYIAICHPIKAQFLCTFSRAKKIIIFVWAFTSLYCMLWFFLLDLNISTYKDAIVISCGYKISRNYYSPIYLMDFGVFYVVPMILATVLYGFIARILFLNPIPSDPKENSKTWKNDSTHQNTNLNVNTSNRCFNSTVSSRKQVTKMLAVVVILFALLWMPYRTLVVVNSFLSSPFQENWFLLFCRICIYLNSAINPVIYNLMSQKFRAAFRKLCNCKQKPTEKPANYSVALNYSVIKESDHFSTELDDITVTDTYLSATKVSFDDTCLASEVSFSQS
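Enhancer read-out: after compound pinning and an initial kinetic agonist-mode read, an EC20 of TRH (10 nM final) was injected and fluo-8 calcium signal (Ex 480/Em 530) followed at 1 s/cycle for 100 cycles in TRHR-expressing cells.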
D1 potentiator = human D1 dopamine receptor positive modulation | potentiation, % at 10 µM | actives 0.036% (n = 360,000) | HEK293 TREx D1 cells, calcium flux, dopamine EC20 potentiation | AID 504651 | P21728; in the data active = potentiation above about 30%
D1 ag = human D1 receptor agonism; HEK293 T-REx D1 cells, calcium flux, agonist mode; activation, % at 2 µM; actives 1% (n = 360,000); AID 504660
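Tetracycline-induced HEK293 TREx D1 cells, force-coupled to calcium signalling, were dye-loaded with a no-wash calcium kit. Compound was pin-added after a 10 s baseline. Fluorescence was read kinetically at 1 cycle/s for 180 s, with calcium rises flagged as agonism.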
TRHR agonist = activates the human TRH receptor. activation, % at 2 µM. TRHR cells, calcium flux fluo-8, FDSS agonist mode. actives 0.18% (n = 360,000)
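Steps: seed TRHR cells overnight; add fluo-8 no-wash Ca dye, RT 30 min–1.5 h; record 10 s baseline; pin-transfer compounds; monitor fluorescence 1 cycle/s for the agonist window. Calcium increases flag candidate agonists.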
Of the large screens only hits and unclear results are named; the others gave an inactive call; ! = not active in a repeat. The list is not random: actives were taken first. Their share in the collection is about 4.6%. Rule as the data show it, unless noted: active = activation above about 30%; inactive = the rest.

CCNC(=S)Nc1ccc(N(c2ccccc2)C(C)C)cc1	none
CCN(CC)CC#CC(OC)(c1ccccc1)c1ccccc1	none
CCOC(=O)c1cc(=O)c2ccc(OCC(=O)Nc3ccc(F)cc3)cc2o1	none
COc1ccc(NC(=O)c2sc3nc(C)c(C(=O)Nc4ccc(C)cc4C)c(-c4ccc(Cl)cc4)c3c2N)cc1	none
COc1ccc(/C=C/C(=O)c2ccc(C(=O)/C=C/c3ccc(OC)c(OC)c3)cc2)cc1OC	none
CCOC(=O)c1c(NC(=O)C(C)Sc2cn(CCNC(=O)c3c(F)cccc3F)c3ccccc23)sc2c1CCC2 (stereo unspecified)	none
CC(C)c1nc2c(c(=O)c3ccccc3n2C)c(=O)n1CCc1ccccc1	D1 ag 93
O=S(=O)(N1CCCCCC1)N1CCNCC1	none
CN(C)/C=C1\SC(=S)N(c2ccc(Br)cc2)C1=O	D1 ag 41
CC1CCCCN1S(=O)(=O)c1ccc(C(=O)N2CCOCC2)cc1 (stereo unspecified)	TRHR enhancer 33
Cc1ccc(-c2c(CN3CCN(c4cccc(C(F)(F)F)c4)CC3)csc2C)cc1	none
Cc1ccc(-n2c(SCc3ccccc3C)nc3[nH]ncc3c2=O)cc1C	D1 antag -78.2
O=C(Nc1cccc(C(F)(F)F)c1)Oc1ccc(Cl)c2cccnc12	D1 ag 33.7
COc1ccc2c(c1)O[C@H](c1ccc3c(c1)OCO3)[C@@H](OC(=O)N[C@H]1CCCc3ccccc31)C2=O	D1 antag -57
O=C(CN1C(=O)C2CC=CCC2C1=O)Nc1nc(-c2ccc(F)cc2)cs1 (stereo unspecified)	D1 antag -46
CCOc1ccc(C(=O)NCc2ccc3c(c2)CCN3C(=O)c2ccc(C)cc2)cc1OCC	D1 antag -66
CNCc1ccccc1Sc1cc(O)ccc1O	none
CN1CCN(C(=O)c2cc3ccccc3oc2=O)CC1	none
CC(C)N(Cc1nc(-c2ccc(Cl)cc2)no1)C(=O)c1ccco1	none
Cc1ccc(-c2nnc(SCCOc3ccccc3)o2)cc1	D1 ag 80.9
CCOc1ccccc1CNC(=O)c1[nH]c2ccccc2c1Sc1ccccc1	none
Cc1cc(C)c(NC(=O)C2CCN(c3nnc(C)c4c(C)n(-c5ccccc5)nc34)CC2)c(C)c1	none
Cc1ccc(NC(=O)CCN2C(=O)NC3(CCCC3)C2=O)cc1	none
CCN(CC)c1ccc(NC(=O)CN(C)S(=O)(=O)c2cccc3nsnc23)c(C)c1	none
O=C(CN1C(=O)C2(SCC(=O)N2c2ccc(F)c(F)c2)c2ccccc21)Nc1cccc(Cl)c1 (stereo unspecified)	none
COc1ccc(Nc2nc(NN)nc(Nc3ccc(OC)cc3)n2)cc1	D1 antag -31
O=[N+]([O-])c1ccc(NC(=S)NCc2ccncc2)cc1	D1 antag -41, D1 ag 32
Cc1ccnn1CC(=O)N/N=C/c1ccc2c(c1)OCO2	D1 antag -47
O=C(Nc1ccc([N+](=O)[O-])cc1)Nc1ccc2c(c1)OCCO2	D1 antag -41, D1 ag 39
COc1ccc(C2C(C(=O)c3ccco3)=C(O)C(=O)N2c2nnc(C)s2)cc1 (stereo unspecified)	none
COc1ccc(NC(=O)N2CCCC(c3nc(-c4ccc(OC)cc4)no3)C2)cc1 (stereo unspecified)	none
CCC(C)Sc1oc(-c2ccco2)nc1S(=O)(=O)c1ccc(C)cc1 (stereo unspecified)	none
O=C(Nc1nc2cc3c(cc2s1)OCCO3)C1=COCCO1	none
CSc1ccc(CNC(=O)CCn2c(=O)c3cccn3c3ccc(F)cc32)cc1	none
COc1ccnc(N2CCN(c3ccc(Cl)cc3)CC2)c1C#N	D1 antag -31
COc1ccc(-c2ccc(CNCCCSc3nnnn3C)o2)cc1Cl	D1 ag 36.5
O=C(c1ccc([N+](=O)[O-])cc1)N1CCC(n2nnc3cc(F)ccc32)CC1	TRHR enhancer 40.4
COc1ccc(/C(C)=N\NC(=O)CSc2nnc(C)s2)cc1	none
CCN(CC)C(=O)Cn1cc(SCC(=O)Nc2ccc(C)cc2)c2ccccc21	none
CC1(C)CC(=O)c2cc(-c3nc(-c4ccc(F)cc4)cs3)c(=O)[nH]c2C1	none
COc1ccccc1NC(=O)CCNC(=O)Cn1ccc2ccccc2c1=O	none
CC12CN3CC(C)(CN(C1)C3c1ccc(OCc3ccccc3)cc1)C2=O (stereo unspecified)	none
Nc1nc(COC(=O)c2ccc3c(c2)OCCO3)nc(Nc2ccccc2)n1	D1 antag -30.5, D1 ag 32.6
O=c1n(Cc2cccc(F)c2)c2ccccc2c2nc(-c3ccccc3)nn12	D1 antag -53.2
Cc1ccc(S(=O)(=O)NC(=O)Nc2cc(C(C)(C)C)on2)cc1	D1 antag -37
O=C(CCSc1ccccc1Cl)Nc1cccc([N+](=O)[O-])c1	D1 antag -35
O=C(N/N=C/c1c[nH]c2ccc(Br)cc12)c1ccccn1	D1 antag -46.9
CCSC1=C(C#N)C(c2ccc(F)cc2)CC(=O)N1 (stereo unspecified)	D1 antag -32.4
CCNc1ccc(S(=O)(=O)C(F)(F)F)cc1NC(=O)C12CCC(CC1)C2	none
CC(C)CC1(C)NC(=O)N(CC(=O)Nc2cccc(S(=O)(=O)N(C)c3ccccc3)c2)C1=O (stereo unspecified)	D1 antag -39
CC(C)Oc1ccc(CNC(=O)c2ccc3nc(Cc4ccccc4)oc3c2)cc1	D1 ag 33
COC(=O)[C@@H]1CCCN1C(=O)c1ccc(OC2CCN(Cc3ccccn3)CC2)cc1	none
COc1ccc(-c2ncc(CN3CCC(CO)(Cc4cccc(OC)c4)CC3)cn2)cc1	D1 ag 39
FC(F)(F)c1cccc(NC(=S)NCC2COc3ccccc3O2)c1 (stereo unspecified)	D1 antag -35.1
CCN(Cc1ccccc1)S(=O)(=O)c1cc(C(=O)OC)n(C)c1	none
CCCCCn1nc(C(=O)N2CCc3ccccc32)c2ccccc2c1=O	D1 antag -51.1
c1ccc(CN2CCC3(CCCc4ccccc43)CC2)cc1	D1 antag -49
O=C(CSc1ncc(-c2ccc(F)cc2)n1Cc1ccco1)Nc1nccs1	none
S=C(NCCc1ccccc1)Nc1nccs1	none
Cc1nn(CCCC(=O)Nc2cc(Oc3ccc(F)cc3)cc([N+](=O)[O-])c2)c(C)c1[N+](=O)[O-]	D1 antag -36
Cc1cccc(C)c1N(CC(O)Cn1c2ccccc2c2ccccc21)S(C)(=O)=O (stereo unspecified)	D1 antag -36
CC(Nc1cc(N2CCNCC2)ccc1[N+](=O)[O-])c1ccccc1 (stereo unspecified)	D1 ag 41.6
